Only some compounds are listed: those with a hit (about 2.3% of all), similar ones and a draw of the others.
Gli-Sufu block = Gli-Sufu pathway antagonists, primary screen, luciferase luminescence, Sufu-KO-LIGHT cells, uHTS; Sufu-KO-LIGHT fibroblasts, Gli luciferase reporter luminescence; inhibition, % at 5 µM; hit rate 0.74% among 340,000; AID 588413, 2011;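 active = inhibition above about 55%, limit read from the data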;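 note: 0% = DMSO-treated cells and 100% = wells with medium but no cells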
MITF TRPM1 inh = inhibitors of MITF-dependent TRPM1 promoter reporter, primary screen, cell-based, SK-MEL-5, single point, luciferase; SK-MEL-5 TRPM1 promoter luciferase, 24 h; inhibition, % at 12.5 µM; hit rate 0.83% among 330,000;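 active = mean inhibition across replicates of 60% or more, whatever share of single replicates reaches that level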
Shn3 3UTR inh = reduction of Shn3 3'UTR firefly luciferase signal, primary screen, Schnurri-3 inhibitor project, cell-based, Clone20 osteoblasts, set 2 | Clone20 osteoblast Shn3 3'UTR firefly luciferase, 24 h | inhibition, % at 12.5 µM | hit rate 0.52% among 360,000;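 active = mean inhibition of at least 75% with every replicate also reaching 75%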;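 note: 0% = median of neutral control wells and 100% = pilot-screen positive control compound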
697 NFkB inh = inhibitors of PMA/ionomycin-induced NF-kB reporter, 697 cells, primary screen, B-cell NF-kB inhibitor project, cell-based, luminescence, uHTS; inhibition, % at 4 µM; 697 B-cell NF-kB luciferase reporter, 16 h; hit rate 0.33% among 330,000; in the data active = inhibition above about 35%
EBV LMP1 NFkB = EBV LMP1-driven NF-kappaB luciferase reporter inhibitors, primary screen, cell-based, luminescence, single point; LMP1-induced NF-kappaB luciferase reporter cells; inhibition, % at 12.5 µM; hit rate 0.69% among 350,000; AID 504558, 2011; in the data active = inhibition above about 41%;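 note: 0% = neutral control wells and 100% = reference inhibitor control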
Jurkat NFkB inh = inhibitors of induced NF-kB luciferase reporter, primary screen, TCR NF-kB activation inhibitor project, cell-based, luminescence, uHTS; Jurkat, PMA/ionomycin-induced NF-kB luciferase reporter; hit rate 0.53% among 330,000; inhibition, % at 4 µM; in the data active = inhibition above about 50%
Jurkat NFkB conf = PMA/ionomycin-induced NF-kB reporter inhibitors, Jurkat retest, confirmation, T-cell NF-kB inhibitor project, cell-based, luminescence, single concentration; shares compounds with Jurkat NFkB inh; Jurkat NF-kB luciferase, 16 h; inhibition, % at 4 µM; hit rate 27% among 2,700;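 active = inhibition reaching about 45% at 4 µM in either replicate, limit read from the data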;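 note: plate controls were PMA/ionomycin stimulated DMSO wells for no effect and unstimulated DMSO wells for full effect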
697 NFkB conf = PMA/ionomycin-induced NF-kB reporter inhibitors, 697 retest, confirmation, B-cell NF-kB inhibitor project, cell-based, luminescence, single concentration | shares compounds with 697 NFkB inh | 697 B-cell NF-kB luciferase, 16 h | inhibition, % at 4 µM | hit rate 35% among 2,000; in the data active = inhibition mostly above about 28%, no sharp cut-off; inactive = mostly below about 22%
An asterisk follows results filed as active; i = inactive; · = no result given.

SMILES | Gli-Sufu block | MITF TRPM1 inh | Shn3 3UTR inh | 697 NFkB inh | EBV LMP1 NFkB | Jurkat NFkB inh | Jurkat NFkB conf | 697 NFkB conf
CSCCC(=O)N1CCC(n2nccc2NC(=O)c2ccc3c(c2)OCO3)CC1 | -96.7 | -50.6 | -111.9 | -96.8 | -28.2 | -86.3 | · | ·
Cc1ccc(N=Nc2cc(C)ccc2O)c(C)c1 | -134.8 | -49.4 | -64.5 | -63.0 | -12.7 | -45.3 | · | ·
CN[C@H]1CCc2cc(OC)c(OC)c(OC)c2-c2ccc(OC)c(=O)cc21 | 44.9 | 40.4 | -7.4 | -329.5 | -12.4 | 72.0* | 65.7* | -210.1
CN(C)S(=O)(=O)c1ccc(Cl)c(C(=O)NCC2CCCCC2)c1 | -4.1 | 1.1 | -0.8 | -15.4 | 0.1 | -5.7 | · | ·
CCCN(CCC)c1ncnc2c1cnn2-c1ccc(OC)cc1 | -56.0 | -133.1 | -43.2 | -348.6 | -26.5 | -160.9 | -103.4 | -363.4
CCC(=O)Nc1ccc(OCc2nc3ccccc3s2)cc1 | -78.9 | -7.7 | -90.5 | -213.5 | -26.2 | -150.0 | -92.8 | ·
Cc1ccnc(NC(=O)Nc2ccc3c(c2)N(C)C(=O)CS3)c1 | -99.5 | -173.6 | -123.5 | -338.0 | -76.3 | -77.2 | · | -226.8
Cc1ccc(C(=O)Nc2ccc(-c3csc(C)n3)cc2)cc1 | -92.1 | -27.1 | -51.3 | -80.6 | -15.5 | -121.7 | · | ·
COc1ccc(S(=O)(=O)NCC2CCCN(Cc3cccc(C(C)=O)c3)C2)cc1 (configuration not stated) | 8.6 | -19.5 | 4.6 | -8.3 | -2.5 | -10.2 | · | ·
Cc1cc(-c2ccccc2)n2ncc(-c3ccccc3)c2n1 | -36.1 | 19.4 | -6.3 | i | -7.6 | -202.0 | -91.0 | i
COc1ccc(CC(=O)N2CCN(C(=O)Cc3ccc(OC)c(OC)c3)CC2)cc1OC | · | · | 6.3 | · | -4.3 | · | · | ·
COc1cc(NS(C)(=O)=O)ccc1Nc1c2ccccc2nc2ccccc12 | 73.8* | 78.5* | 91.7* | -366.0 | 57.4* | 71.6* | 81.7* | -169.7
COc1c2c(cc3oc(=O)c4c5ccc(O)cc5oc4c13)OC(C)(C)CC2 | -16.6 | -55.2 | -35.3 | -347.4 | -111.0 | -375.6 | -123.9 | -376.7
O=C(Nc1nc2ccc(F)cc2s1)c1ccccn1 | 54.4 | · | · | -385.0 | · | 96.0* | -3.8 | -332.4
O=C(Nc1nc2ccccc2s1)c1ccccc1 | -123.4 | 15.0 | -27.5 | -261.2 | -26.7 | -219.7 | -147.2 | -310.5
Cc1ccc(-c2cc(-c3ccccc3)no2)cc1 | -182.8 | -36.0 | -76.5 | -426.0 | -44.1 | -203.1 | -149.4 | -362.1
COc1cc(OC)c(OC)cc1/C=N/NC(=O)c1ccc2nc[nH]c2c1 | -6.4 | 4.2 | -15.3 | -4.3 | 11.4 | 2.5 | · | ·
O=C(Nc1ccc(Cl)c(Cl)c1)c1ccc2c(c1)OCO2 | -111.4 | -44.9 | -105.4 | -369.8 | -111.5 | -204.6 | -173.5 | -319.6
Cc1cc(N2CCOCC2)n2ncc(-c3ccc(Cl)cc3)c2n1 | -15.1 | -29.7 | -2.2 | -360.9 | -21.2 | -157.4 | -24.3 | -229.8
COC(=O)C1=C(C)N(CCCC(=O)O)C(=O)NC1c1ccc(C#N)cc1 (configuration not stated) | -3.4 | -2.0 | 25.3 | 9.4 | -7.5 | 5.9 | · | ·
C#CC(=O)N(c1ccc(OC)c(OC)c1)C(C(=O)NC1CCCC1)c1cccs1 (configuration not stated) | 70.1* | 96.2* | 87.4* | 100.6* | 9.9 | 100.0* | 85.2* | 101.8*
C=CCN=c1scc(-c2ccccc2)n1/N=C/c1ccccn1 | -101.4 | -44.4 | 39.6 | i | 6.4 | -199.1 | -88.6 | i
C#CC(=O)N(c1cccc(OC)c1)C(C(=O)NC1CCCC1)c1cccs1 (configuration not stated) | 0.4 | 106.6* | 99.6* | 103.0* | 96.2* | 98.9* | 94.2* | 99.8*
CCN1/C(=C/C(C)=C/c2sc3ccccc3[n+]2CC)Sc2ccccc21 | 90.3* | 103.2* | 88.3* | 49.3* | -10.4 | 93.2* | 78.5* | 7.3
COc1cccc(-c2nc(-c3ccc(Br)o3)no2)c1 | -96.0 | -54.9 | -111.4 | -249.8 | -25.4 | -186.6 | -133.9 | ·

Screening data deposited in PubChem by several laboratories.
